Assay [1] can be described thus: CCTE_Shafer_MEA_dev_inter_network_spike_interval_mean: CCTE's Neural Network Formation Assay for Mean Inter-network Spike Interval, Shafer Lab (AID 2284047).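 As to AC50: potency for a decrease in mean inter-network spike interval below DMSO.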 Put shortly:
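Compound was given at plating to primary rat cortical neurons and renewed with full medium changes on DIV 5 and 9. Extracellular activity was recorded on days 5, 7, 9, 12; AUC values were fitted for loss relative to DMSO control.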

Assay [2] relates to Brachyury (BRA) Protein Expression, Deisenroth Lab, TBXT (gene 6862). Briefly: CCTE_Deisenroth_DEVTOX-GLR_legacy_Bra: (Legacy) CCTE's DevTox GLR-Endo Assay Evaluation of Brachyury (BRA) Protein Expression, Deisenroth Lab (AID 2284329). Put shortly:
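RUES2-GLR human pluripotent cells differentiated 48 h with two 24-h-interval chemical exposures (1 nM - 200 uM, 10 points); fixed, nuclear-stained, imaged. Bra+ cell percentage (intensity 5x BMAD above pluripotent control median) fitted relative to 0.2% DMSO.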

A short description of assay [3]: CCTE_Deisenroth_DEVTOX-GLR_legacy_CellCount: (Legacy) Viability Assessment in CCTE's DevTox GLR-Endo Assay, Deisenroth Lab (AID 2284331). To be noted: actives raise or lower the signal. Put shortly:
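Seed RUES2-GLR 24 h; differentiate 48 h, dosing at 0 and 24 h; fix, stain nuclei; image 5 fields/well; count nuclei. Conc. 1 nM - 200 uM, single technical replicate, n=4 experiments; bidirectional fit vs 0.2% DMSO.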

The subject of assay [4] is SRY-box transcription factor 17 (SOX17) Protein Expression, Deisenroth Lab, SOX17 (gene 64321). Briefly: CCTE_Deisenroth_DEVTOX-GLR_legacy_Sox17: (Legacy) CCTE's DevTox GLR-Endo Assay Evaluation of SRY-box transcription factor 17 (SOX17) Protein Expression, Deisenroth Lab (AID 2284341). To be noted: actives raise or lower the signal. Put shortly:
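Using the RUES2-GLR line, compounds are tested as 10-point series during 48-h defined-media differentiation. Sox17 reporter fluorescence per cell determines positivity; endpoint is percentage positive, analysed bidirectionally versus DMSO baseline.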

The test system of assay [5] is SRY-box transcription factor 2 (SOX2) Protein Expression, Deisenroth Lab, SOX2 (gene 6657). Briefly: CCTE_Deisenroth_DEVTOX-GLR_legacy_Sox2: (Legacy) CCTE's DevTox GLR-Endo Assay Evaluation of SRY-box transcription factor 2 (SOX2) Protein Expression, Deisenroth Lab (AID 2284346). An outline of the steps:
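RUES2-GLR human pluripotent cells seeded 24 h, then differentiated 48 h in defined media with two chemical doses 24 h apart (10-point, 1 nM–200 uM). Fixed, nuclear-stained, imaged; % Sox2+ cells (>5x BMAD over endoderm control median), DMSO-subtracted, fitted upward.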

The test system is the same in assay [6]. Kind of assay: CCTE_Deisenroth_DEVTOX-GLR_Endo_SOX2: CCTE's DevTox GLR-Endo Assay Evaluation of SRY-box transcription factor 2 (SOX2) Protein Expression, Deisenroth Lab (AID 2284412; active = hit-call score of the fitted dose curve at least 0.9, where 1 is the maximum). An outline of the steps: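 RUES2-GLR human pluripotent cells were seeded 24 h, then differentiated 48 h with two chemical exposures 24 h apart. Cells were fixed, nuclei stained and imaged by high-content microscopy. Endpoint is %SOX2+ cells over cell count, minus 0.2% DMSO control; 10-point series 1 nM–200 uM.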

In assay [7] the test system is SRY-box transcription factor 17 (SOX17) Protein Expression, Deisenroth Lab, SOX17 (gene 64321). Briefly: CCTE_Deisenroth_DEVTOX-GLR_Endo_SOX17: CCTE's DevTox GLR-Endo Assay Evaluation of SRY-box transcription factor 17 (SOX17) Protein Expression, Deisenroth Lab (AID 2284413). An outline of the steps:
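Endpoint: % change in SOX17+ fraction (SOX17+ cells / cell count) vs 0.2% DMSO solvent control. RUES2-GLR reporter cells, 48 h endoderm differentiation, two doses at 24 h intervals, high-content fluorescence imaging, 5 fields/well.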

The test system of assay [8] is Brachyury (BRA) Protein Expression, TBXT (gene 6862). Kind of assay: CCTE_Deisenroth_DEVTOX-GLR_Endo_BRA: CCTE's DevTox GLR-Endo Assay Evaluation of Brachyury (BRA) Protein Expression, Deisenroth Lab (AID 2284417). An outline of the steps: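 Percent BRA+ (mesoderm) RUES2-GLR cells after 48 h differentiation with two exposures, 1 nM - 200 uM; 0.2% DMSO control subtracted.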

The nature of assay [9]: CCTE_Deisenroth_DEVTOX-GLR_Endo_CellCount: Viability Assessment in CCTE's DevTox GLR-Endo Assay, Deisenroth Lab (AID 2284420). An outline of the steps:
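Viability in differentiating RUES2-GLR cultures is scored by fluorescent nuclear counts after 48 h and two 24-hourly chemical treatments, as percent change from the 0.2% DMSO control.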

For assay [10], the system named is SRY-box transcription factor 17 (SOX17) Protein Expression, Deisenroth Lab, SOX17 (gene 64321). Kind of assay: CCTE_Deisenroth_DEVTOX-GLR_Pluri_SOX17: CCTE's DevTox GLR-Pluri Assay Evaluation of SRY-box transcription factor 17 (SOX17) Protein Expression, Deisenroth Lab (AID 2284427; active = hit-call score of the fitted dose curve at least 0.9, where 1 is the maximum). Put shortly: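 Seed cells 24 h; differentiate 48 h, dosing at 0 and 24 h (1 nM - 200 uM); fix, stain nuclei, image 5 fields per well; count SOX17+ cells over total cells and subtract 0.2% DMSO control.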

Assay [11] relates to SRY-box transcription factor 2 (SOX2) Protein Expression, Deisenroth Lab, SOX2 (gene 6657). Briefly: CCTE_Deisenroth_DEVTOX-GLR_Pluri_SOX2: CCTE's DevTox GLR-Pluri Assay Evaluation of SRY-box transcription factor 2 (SOX2) Protein Expression, Deisenroth Lab (AID 2284428). Put shortly:
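SOX2 expression frequency is scored in a human pluripotent reporter line, RUES2-GLR, exposed to chemicals twice over 48 h. Imaging-based SOX2+ cell percentage is normalized as change versus 0.2% DMSO.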

The test system of assay [12] is Brachyury (BRA) Protein Expression, Deisenroth Lab, TBXT (gene 6862). Kind of assay: CCTE_Deisenroth_DEVTOX-GLR_Pluri_BRA: CCTE's DevTox GLR-Pluri Assay Evaluation of Brachyury (BRA) Protein Expression, Deisenroth Lab (AID 2284429; active = hit-call score of the fitted dose curve at least 0.9, where 1 is the maximum). Put shortly:
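Human pluripotent RUES2-GLR cells, seeded 24 h, were differentiated 48 h in defined media with two chemical doses at 24-h intervals (10-point, 1 nM - 200 uM). Readout: percent BRA+ cells by fluorescent reporter imaging, minus 0.2% DMSO control.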

The nature of assay [13]: CCTE_Deisenroth_DEVTOX-GLR_Pluri_CellCount: Viability Assessment in CCTE's DevTox GLR-Pluri Assay Evaluation of Total Cell Counts, Deisenroth Lab (AID 2284430). An outline of the steps: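 RUES2-GLR human pluripotent cells, seeded 24 h, then differentiated 48 h with two chemical exposures 24 h apart; 10-point series 1 nM - 200 uM. Fixed, nuclear-stained, imaged (5 fields/well); nuclei count as % change vs 0.2% DMSO.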

The target in assay [14] is Thyroid hormone receptor alpha (Rattus norvegicus) + Thyroid hormone receptor beta (Rattus norvegicus) (UniProt P18113+P63059). Kind of assay: TOX21_TR_LUC_GH3_Agonist_Followup: Tox21 GH3 Thyroid Hormone Receptor Agonism Luciferase Follow-Up Assay (AID 2283939; active = hit-call score of the fitted dose curve at least 0.9, where 1 is the maximum). Put shortly: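 Rat GH3 cells (1,500/well) in serum-free assay medium, treated with 15-point series, 92 uM to 5 nM final, for 24 h at 37C. Luciferase via ONE-Glo luminescence; gain of signal fitted against DMSO, T3 positive control.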

The target in the next assay is THRA (gene 7067) (UniProt P10827). Kind of assay: TOX21_TRA_COA_Agonist_Followup_ratio: Tox21 Thyroid Hormone Receptor alpha Agonism through Coactivator Recruitment Follow-Up Assay, Ratio (AID 2283948). Put shortly: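 First, compound was incubated with 2.5 nM GST-TRα LBD in 0.10% BSA. Next, 200 nM fluorescein-SRC-2 and 2 nM Tb-anti-GST antibody were added. Finally, the 520:495 nm ratio was normalized to DMSO and T3 controls.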

The target of a further assay is THRB (gene 7068) (UniProt P10828). Kind of assay: TOX21_TRB_COA_Agonist_Followup_ratio: Tox21 Thyroid Hormone Receptor beta Agonism through Coactivator Recruitment Follow-Up Assay, Ratio (AID 2283963). An outline of the steps:
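Agonism is measured as coactivator recruitment in a purified-protein TR-FRET format, using GST-TRβ LBD at 5.0 nM, fluorescein-SRC-2 peptide at 200 nM and Tb-labeled anti-GST antibody at 2 nM. Values are 520:495 nm ratios relative to DMSO (0%) and T3 (100%).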

Assay [15] is described as follows: TOX21_PR_LUC_Followup_Agonist_viability: Viability Assessment in the Tox21 HEK293 Progesterone Receptor (PR) Agonism Luciferase Follow-Up Assay (AID 2283941; active = hit-call score of the fitted dose curve at least 0.9, where 1 is the maximum;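 also: compound exposure 16 h at 37 °C; loss of signal means cytotoxicity so actives lower viability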). An outline of the steps: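 Luminescent ATP quantitation (CellTiter-Glo) serves as the read-out; a drop flags cytotoxic compounds. Cells are HEK293-PR-A-luc grown in 10% charcoal-stripped FBS, plated 3,000/well, and exposed to compound for 16 h.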

Where “and” joins values, the source holds several entries; their conditions need not be identical. Equal values may be shown once. Inconclusive results are not listed. More than one record can exist for a structure, and the calls need not agree. Calls of active or inactive are those of the source. The calls were made as follows, unless noted: active = hit-call score of the fitted dose curve at least 0.9, where 1 is the maximum; inactive = score below 0.9.

Chain of THRA (gene 7067) (P10827 whole entry, looked up, the tested form may be a part): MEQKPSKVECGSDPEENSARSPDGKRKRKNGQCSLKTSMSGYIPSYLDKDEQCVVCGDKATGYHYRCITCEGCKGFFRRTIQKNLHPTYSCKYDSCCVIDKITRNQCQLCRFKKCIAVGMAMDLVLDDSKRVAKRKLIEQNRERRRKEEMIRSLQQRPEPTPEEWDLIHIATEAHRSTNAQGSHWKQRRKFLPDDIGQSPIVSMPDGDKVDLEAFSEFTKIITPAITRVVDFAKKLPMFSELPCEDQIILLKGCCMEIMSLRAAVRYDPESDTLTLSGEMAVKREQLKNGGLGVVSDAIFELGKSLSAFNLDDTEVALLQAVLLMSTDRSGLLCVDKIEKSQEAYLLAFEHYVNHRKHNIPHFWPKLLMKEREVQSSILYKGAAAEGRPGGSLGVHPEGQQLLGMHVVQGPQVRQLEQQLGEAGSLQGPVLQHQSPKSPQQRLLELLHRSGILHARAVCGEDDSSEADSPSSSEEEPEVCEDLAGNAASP
Chain of Thyroid hormone receptor alpha (Rattus norvegicus) + Thyroid hormone receptor beta (Rattus norvegicus) (P63059 whole entry, looked up): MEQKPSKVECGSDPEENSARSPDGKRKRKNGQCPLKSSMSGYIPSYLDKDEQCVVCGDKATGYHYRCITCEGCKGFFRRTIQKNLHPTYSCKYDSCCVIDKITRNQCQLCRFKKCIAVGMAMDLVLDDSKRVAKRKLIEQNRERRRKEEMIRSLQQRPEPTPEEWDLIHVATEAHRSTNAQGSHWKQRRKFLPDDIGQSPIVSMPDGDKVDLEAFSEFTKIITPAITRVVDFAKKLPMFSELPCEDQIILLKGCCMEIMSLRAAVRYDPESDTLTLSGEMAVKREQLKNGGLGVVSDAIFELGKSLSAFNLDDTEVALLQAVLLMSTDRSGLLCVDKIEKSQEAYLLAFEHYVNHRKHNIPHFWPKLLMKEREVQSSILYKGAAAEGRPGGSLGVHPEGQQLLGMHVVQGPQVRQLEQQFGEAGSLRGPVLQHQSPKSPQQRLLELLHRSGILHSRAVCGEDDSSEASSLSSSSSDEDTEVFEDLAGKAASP
Chain of Thyroid hormone receptor alpha (Rattus norvegicus) + Thyroid hormone receptor beta (Rattus norvegicus) (P18113 whole entry, looked up): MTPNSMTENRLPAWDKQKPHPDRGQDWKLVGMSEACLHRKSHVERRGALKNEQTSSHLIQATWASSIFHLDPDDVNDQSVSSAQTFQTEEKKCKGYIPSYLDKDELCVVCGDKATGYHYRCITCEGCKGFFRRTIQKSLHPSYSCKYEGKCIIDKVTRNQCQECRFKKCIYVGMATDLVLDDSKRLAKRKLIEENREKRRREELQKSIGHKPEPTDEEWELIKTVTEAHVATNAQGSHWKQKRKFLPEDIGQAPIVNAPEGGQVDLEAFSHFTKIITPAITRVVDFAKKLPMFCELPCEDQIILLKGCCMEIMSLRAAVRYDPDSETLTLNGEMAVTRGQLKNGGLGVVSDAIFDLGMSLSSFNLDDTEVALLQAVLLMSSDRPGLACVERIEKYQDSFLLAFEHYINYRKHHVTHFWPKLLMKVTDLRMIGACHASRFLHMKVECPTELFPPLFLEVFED
Chain of THRB (gene 7068) (P10828 whole entry, looked up, the tested form may be a part): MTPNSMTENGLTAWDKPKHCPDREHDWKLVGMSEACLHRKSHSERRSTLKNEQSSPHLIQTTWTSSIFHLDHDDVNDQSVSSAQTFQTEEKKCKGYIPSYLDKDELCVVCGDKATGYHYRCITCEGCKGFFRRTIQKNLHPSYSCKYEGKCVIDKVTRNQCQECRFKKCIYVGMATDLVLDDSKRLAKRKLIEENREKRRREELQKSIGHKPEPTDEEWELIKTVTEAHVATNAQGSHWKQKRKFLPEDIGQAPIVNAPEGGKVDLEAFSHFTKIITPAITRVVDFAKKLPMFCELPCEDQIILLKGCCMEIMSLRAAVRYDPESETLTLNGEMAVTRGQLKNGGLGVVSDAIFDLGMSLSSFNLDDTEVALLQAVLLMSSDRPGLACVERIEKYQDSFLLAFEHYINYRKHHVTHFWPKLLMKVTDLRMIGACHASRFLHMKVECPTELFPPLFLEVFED

With `CN(C)C(=O)C(CCN1CCC(O)(c2ccc(Cl)cc2)CC1)(c1ccccc1)c1ccccc1`, in assay [1], the AC50 was 3 nM (active) and 2.62 µM (active); the call was inactive.
`O=C1Cc2cc(CCN3CCN(c4nsc5ccccc45)CC3)c(Cl)cc2N1`: the AC50 in assay [2] is 3.94 µM (active); in [3], 3.31 µM (active); in assay [4], 3.91 µM (active); in [5], 4.3 µM (active); in assay [6], 6.29 µM (active); in assay [7], 3.99 µM (active). For the same molecule, the AC50 was 4.78 µM (active) in assay [8]; 3.31 µM (active) in [9]; 4.27 µM (active) in assay [11]; 4.26 µM (active) in assay [12]; 4.26 µM (active) in assay [13]. The call in assay [10] was inactive.
Consider `COc1cc2c(Nc3ccc(Br)cc3F)ncnc2cc1OCC1CCN(C)CC1`, for which the AC50 was 8.49 µM (active) in assay [2]; 4.51 µM (active) in assay [3]; 4.92 µM (active) in [4]; 7.85 µM (active) in assay [5]; 8.62 µM (active) in assay [6]; 4.83 µM (active) in assay [7]. The AC50 in assay [8] was 6.72 µM (active); in assay [9], 4.46 µM (active). For the same molecule, the molecule was called inactive in [11] and in [13].
Take `Cc1nc(Nc2ncc(C(=O)Nc3c(C)cccc3Cl)s2)cc(N2CCN(CCO)CC2)n1`: the half-maximal activity concentration (AC50) in assay [2] was 3.19 µM (active); in assay [3], 0.0582 µM (active); in [4], 0.811 µM (active); in assay [5] it was 151 µM (active); in assay [6], 3.15 µM (active); in assay [7], 0.633 µM (active). Moreover, the AC50 in assay [8] is 21.7 µM (active); in assay [9], 0.0574 µM (active); in [10], 0.017 µM (active); in assay [11] it was 0.621 µM (active); in assay [12] it was 0.0529 µM (active); in [13] it was 0.0132 µM (active).
Consider `Cc1cc(-n2c(=O)[nH]c(=O)n(C)c2=O)ccc1Oc1ccc(S(=O)(=O)C(F)(F)F)cc1`, for which the result (in assay [14]; with THRA (gene 7067); with THRB (gene 7068)) was inactive.
Turning to `CCOC(=O)C1=C(C)NC(C)=C(C(=O)OC)C1c1cccc([N+](=O)[O-])c1` (stereo not drawn), the result in [15] was inactive.
As for `Cc1ccc(NC(=O)c2ccc(CN3CCN(C)CC3)cc2)cc1Nc1nccc(-c2cccnc2)n1`, the AC50 in assay [2] is 20.1 µM (active); in [3] it was 15.9 µM (active); in assay [4] it was 16.5 µM (active); in assay [5], 19.3 µM (active); in assay [6], 25.6 µM (active); in assay [7], 14.2 µM (active). In addition, the half-maximal activity concentration (AC50) in assay [8] was 22.7 µM (active); in assay [9], 15.8 µM (active); in assay [10], 47.4 µM (active); in assay [11], 15.7 µM (active); in assay [12] it was 23.2 µM (active); in assay [13], 22.4 µM (active).
Turning to `Cc1ccc(/C=N/n2c(-c3ccccc3)csc2=S)cc1`, the molecule was classed as inactive in assay [15].

The record behind these values is PubChem BioAssay (EPA / NIEHS).
